Results from the supplement of paper PMC11732987, “Enantioselective OTUD7B fragment discovery through chemoproteomics screening and high-throughput optimisation” (Communications Chemistry, 2025).

Assays:
Assay in all cases: log2 ratio of Biotin-Ahx-Ub-VS probe labelling (fragment/DMSO); higher = less target engagement (more negative = stronger competition), active = hit call of the paper (q ≤ 0.05, log2 ratio ≤ -1)
Conditions in all cases: compound concentration: 200 uM; treatment time: 3 h
OTUD6B = biological target: T1, OTUD6B (UniProt Q8N6M0)
T1 sequence (whole entry): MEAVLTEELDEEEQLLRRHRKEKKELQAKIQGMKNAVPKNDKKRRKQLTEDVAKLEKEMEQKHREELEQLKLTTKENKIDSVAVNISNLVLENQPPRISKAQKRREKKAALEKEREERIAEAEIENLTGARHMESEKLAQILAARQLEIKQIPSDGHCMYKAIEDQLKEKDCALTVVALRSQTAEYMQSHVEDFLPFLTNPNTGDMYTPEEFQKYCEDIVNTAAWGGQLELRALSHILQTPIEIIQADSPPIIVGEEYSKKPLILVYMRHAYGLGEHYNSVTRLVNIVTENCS
In short: (§1)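 HEK293T lysate (495 µg per sample, in Tris/CHAPS/IGEPAL buffer with protease inhibitors) was exposed in triplicate for 3 h to fragment at 200 µM or to vehicle, then to Biotin-Ahx-Ub-VS at 0.5 µM final for 1 h. Labelled DUBs were enriched on NeutrAvidin, digested with LysC and trypsin, and analysed by diaPASEF LC-MS/MS. Spectronaut label-free quantities were normalised to the global median, and values are average log2 ratios of fragment over vehicle from an unpaired t-test. Only proteins with ≥2 unique peptides were used.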

OTUD7B = biological target: T2, OTUD7B (UniProt Q6GQQ9)
T2 sequence (whole entry): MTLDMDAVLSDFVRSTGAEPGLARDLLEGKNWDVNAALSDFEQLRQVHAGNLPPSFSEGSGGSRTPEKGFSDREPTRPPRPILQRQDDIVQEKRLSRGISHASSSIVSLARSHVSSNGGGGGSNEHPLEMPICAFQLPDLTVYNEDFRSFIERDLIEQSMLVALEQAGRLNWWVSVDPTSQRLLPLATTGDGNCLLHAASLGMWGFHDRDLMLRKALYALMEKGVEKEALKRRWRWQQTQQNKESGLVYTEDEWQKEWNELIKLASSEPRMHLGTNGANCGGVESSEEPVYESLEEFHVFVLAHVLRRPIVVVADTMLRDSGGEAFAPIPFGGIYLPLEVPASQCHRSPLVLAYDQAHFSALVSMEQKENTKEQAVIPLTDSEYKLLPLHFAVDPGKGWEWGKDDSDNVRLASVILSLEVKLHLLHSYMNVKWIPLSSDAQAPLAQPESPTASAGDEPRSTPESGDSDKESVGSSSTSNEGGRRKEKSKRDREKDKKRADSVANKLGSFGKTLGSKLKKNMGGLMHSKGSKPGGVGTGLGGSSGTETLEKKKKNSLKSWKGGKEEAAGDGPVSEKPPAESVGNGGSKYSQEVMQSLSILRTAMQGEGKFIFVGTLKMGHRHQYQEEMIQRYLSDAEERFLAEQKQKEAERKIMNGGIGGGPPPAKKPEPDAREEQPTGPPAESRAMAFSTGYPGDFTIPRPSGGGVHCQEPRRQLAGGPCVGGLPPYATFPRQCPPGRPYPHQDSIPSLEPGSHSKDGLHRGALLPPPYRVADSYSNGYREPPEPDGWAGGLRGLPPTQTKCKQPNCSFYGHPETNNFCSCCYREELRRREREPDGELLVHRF
In short: as §1

PRPF8 = PRPF8 (UniProt Q6P2Q9)
In short: as §1

PSMD7 = biological target: T3, PSMD7 (UniProt P51665)
T3 sequence (whole entry): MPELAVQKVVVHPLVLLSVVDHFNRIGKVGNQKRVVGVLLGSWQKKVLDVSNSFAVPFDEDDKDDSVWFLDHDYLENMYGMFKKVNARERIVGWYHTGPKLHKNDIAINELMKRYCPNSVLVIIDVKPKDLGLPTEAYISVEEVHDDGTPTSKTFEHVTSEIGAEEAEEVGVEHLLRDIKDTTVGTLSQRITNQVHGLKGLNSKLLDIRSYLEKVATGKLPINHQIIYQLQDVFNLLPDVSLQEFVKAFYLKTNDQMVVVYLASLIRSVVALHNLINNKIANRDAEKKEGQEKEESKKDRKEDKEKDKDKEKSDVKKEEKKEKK
In short: as §1

UCHL1 = UCHL1 (UniProt P09936)
In short: as §1

UCHL3 = biological target: T4, UCHL3 (UniProt P15374)
T4 sequence (whole entry): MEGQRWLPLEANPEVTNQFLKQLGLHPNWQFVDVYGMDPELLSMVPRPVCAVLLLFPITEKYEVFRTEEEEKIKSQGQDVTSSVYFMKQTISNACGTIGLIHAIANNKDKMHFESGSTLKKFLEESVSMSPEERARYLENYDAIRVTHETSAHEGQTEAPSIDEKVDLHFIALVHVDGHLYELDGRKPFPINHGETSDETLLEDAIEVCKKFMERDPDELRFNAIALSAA
In short: as §1

UCHL5 = biological target: T5, UCHL5 (UniProt Q9Y5K5)
T5 sequence (whole entry): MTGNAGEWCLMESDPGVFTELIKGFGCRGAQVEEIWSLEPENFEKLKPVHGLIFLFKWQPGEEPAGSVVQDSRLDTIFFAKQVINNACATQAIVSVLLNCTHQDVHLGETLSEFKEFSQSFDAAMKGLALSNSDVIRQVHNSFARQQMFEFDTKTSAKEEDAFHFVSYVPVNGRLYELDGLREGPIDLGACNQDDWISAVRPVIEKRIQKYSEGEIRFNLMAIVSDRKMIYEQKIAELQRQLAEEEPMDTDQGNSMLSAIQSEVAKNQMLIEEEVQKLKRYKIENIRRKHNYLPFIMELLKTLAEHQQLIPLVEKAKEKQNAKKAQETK
In short: as §1

USP10 = USP10 (UniProt Q14694)
In short: as §1

USP15 = biological target: T6, USP15 (UniProt Q9Y4E8)
T6 sequence (whole entry): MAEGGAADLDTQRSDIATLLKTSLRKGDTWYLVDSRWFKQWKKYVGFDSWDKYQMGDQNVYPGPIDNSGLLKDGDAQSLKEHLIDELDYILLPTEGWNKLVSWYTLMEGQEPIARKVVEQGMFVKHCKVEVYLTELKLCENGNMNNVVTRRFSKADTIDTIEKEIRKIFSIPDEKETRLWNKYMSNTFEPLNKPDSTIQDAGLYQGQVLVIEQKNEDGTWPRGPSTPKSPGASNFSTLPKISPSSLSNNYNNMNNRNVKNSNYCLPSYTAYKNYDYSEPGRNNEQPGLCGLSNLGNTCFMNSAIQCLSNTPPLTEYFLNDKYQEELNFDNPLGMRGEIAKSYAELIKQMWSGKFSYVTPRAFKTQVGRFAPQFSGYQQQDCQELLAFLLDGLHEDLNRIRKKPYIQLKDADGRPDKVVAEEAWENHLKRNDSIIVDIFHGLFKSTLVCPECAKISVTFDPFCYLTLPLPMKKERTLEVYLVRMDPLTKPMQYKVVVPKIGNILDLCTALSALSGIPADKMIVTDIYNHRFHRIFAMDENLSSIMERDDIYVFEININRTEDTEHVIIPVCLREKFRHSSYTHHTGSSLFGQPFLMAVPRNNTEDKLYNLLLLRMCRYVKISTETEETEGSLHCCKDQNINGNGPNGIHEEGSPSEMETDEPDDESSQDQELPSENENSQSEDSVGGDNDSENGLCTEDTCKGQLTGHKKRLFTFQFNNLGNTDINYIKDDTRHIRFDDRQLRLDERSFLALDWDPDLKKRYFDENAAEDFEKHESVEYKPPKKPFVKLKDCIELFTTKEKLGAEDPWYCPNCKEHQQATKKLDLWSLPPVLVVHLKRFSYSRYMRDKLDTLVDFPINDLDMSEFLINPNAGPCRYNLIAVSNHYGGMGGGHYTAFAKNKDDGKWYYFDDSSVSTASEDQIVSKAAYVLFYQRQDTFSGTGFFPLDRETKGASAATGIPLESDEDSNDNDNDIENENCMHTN
In short: as §1

USP16 = USP16 (UniProt Q9Y5T5)
In short: as §1

Measured: log2 ratio of Biotin-Ahx-Ub-VS probe labelling

USP10, sequence (Q14694 whole entry): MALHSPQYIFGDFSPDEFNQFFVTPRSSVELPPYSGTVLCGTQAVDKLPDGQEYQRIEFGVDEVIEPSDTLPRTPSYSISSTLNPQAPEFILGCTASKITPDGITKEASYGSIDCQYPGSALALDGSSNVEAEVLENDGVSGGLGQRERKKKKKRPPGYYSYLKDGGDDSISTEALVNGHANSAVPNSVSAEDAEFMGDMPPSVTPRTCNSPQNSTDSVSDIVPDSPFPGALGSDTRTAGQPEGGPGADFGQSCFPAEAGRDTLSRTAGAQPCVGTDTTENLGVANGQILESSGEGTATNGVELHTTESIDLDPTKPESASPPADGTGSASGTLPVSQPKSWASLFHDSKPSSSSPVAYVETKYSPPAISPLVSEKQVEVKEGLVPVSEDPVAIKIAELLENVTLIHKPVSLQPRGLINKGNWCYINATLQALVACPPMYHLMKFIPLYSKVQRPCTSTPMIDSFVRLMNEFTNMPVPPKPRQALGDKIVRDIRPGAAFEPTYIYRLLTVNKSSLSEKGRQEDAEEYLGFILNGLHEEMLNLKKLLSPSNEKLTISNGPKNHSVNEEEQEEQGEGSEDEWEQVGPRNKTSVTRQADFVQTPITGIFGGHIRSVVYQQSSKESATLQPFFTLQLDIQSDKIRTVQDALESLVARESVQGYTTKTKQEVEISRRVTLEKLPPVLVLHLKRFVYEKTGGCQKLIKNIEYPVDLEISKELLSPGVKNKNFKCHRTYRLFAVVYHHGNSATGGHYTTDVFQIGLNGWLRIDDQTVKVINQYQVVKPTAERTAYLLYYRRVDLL
UCHL1, sequence (P09936 whole entry, looked up): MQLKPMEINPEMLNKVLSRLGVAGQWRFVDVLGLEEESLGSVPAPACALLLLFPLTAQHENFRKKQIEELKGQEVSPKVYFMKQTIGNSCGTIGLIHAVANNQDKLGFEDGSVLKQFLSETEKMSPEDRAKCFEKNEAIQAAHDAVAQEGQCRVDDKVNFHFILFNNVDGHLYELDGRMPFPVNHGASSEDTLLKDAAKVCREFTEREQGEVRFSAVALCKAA
USP16, sequence (Q9Y5T5 whole entry, looked up): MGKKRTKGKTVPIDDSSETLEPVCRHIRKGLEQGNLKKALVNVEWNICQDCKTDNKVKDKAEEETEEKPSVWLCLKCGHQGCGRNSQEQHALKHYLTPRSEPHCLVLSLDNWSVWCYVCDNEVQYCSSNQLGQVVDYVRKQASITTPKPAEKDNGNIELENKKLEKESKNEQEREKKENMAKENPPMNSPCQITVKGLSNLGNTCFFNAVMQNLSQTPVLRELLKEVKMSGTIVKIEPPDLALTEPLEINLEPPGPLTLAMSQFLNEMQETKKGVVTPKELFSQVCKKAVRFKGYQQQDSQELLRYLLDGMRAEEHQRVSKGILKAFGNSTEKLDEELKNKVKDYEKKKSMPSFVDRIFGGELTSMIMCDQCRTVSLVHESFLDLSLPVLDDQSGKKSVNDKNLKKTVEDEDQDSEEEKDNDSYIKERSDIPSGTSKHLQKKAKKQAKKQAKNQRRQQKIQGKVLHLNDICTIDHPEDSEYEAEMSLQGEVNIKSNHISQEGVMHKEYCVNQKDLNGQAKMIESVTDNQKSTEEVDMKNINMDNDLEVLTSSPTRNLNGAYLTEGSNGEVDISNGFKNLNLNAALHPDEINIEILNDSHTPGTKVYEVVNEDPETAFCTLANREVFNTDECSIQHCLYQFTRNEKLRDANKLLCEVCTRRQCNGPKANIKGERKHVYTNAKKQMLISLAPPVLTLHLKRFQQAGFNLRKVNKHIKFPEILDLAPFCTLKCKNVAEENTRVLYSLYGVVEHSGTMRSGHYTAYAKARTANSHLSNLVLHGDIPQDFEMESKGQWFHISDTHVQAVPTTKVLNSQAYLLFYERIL

CN(C)S(=O)(=O)c1ccccc1CNC(=O)CCl
active: UCHL1 -1.18
inactive: OTUD6B -0.265 | OTUD7B -0.0445 | PRPF8 -0.0375 | PSMD7 -0.18 | UCHL3 0.0942 | UCHL5 -0.199 | USP10 -0.156 | USP15 -0.0655 | USP16 0.14
